Reference: PubChem BioAssay
Active and inactive are the calls of the source.

Experiments:
[1] = tested on: PRMT1 (protein arginine N-methyltransferase 1); assay: PRMT1 binders on small-molecule microarrays, primary screen, biochemical, small-molecule microarray, 635 nm fluorescence (AID 1088); conditions: small-molecule microarray binding, higher = more signal;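 also: binding of Prmt1 protein to compounds spotted on small-molecule microarray slides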
[2] = yeast growth modulation, basal conditions, primary screen, YJM789 clinical isolate, OD600, 24 h (AID 1089);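 also: growth of clinical yeast isolate S. cerevisiae YJM 789 seeded 1000 cells per well; test concentration not given here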; conditions: S. cerevisiae YJM789 growth, higher = more signal, called active from +8 up or from −8 down
[3] = fission yeast growth modulation, primary screen, strain 972, OD600, 24 h, no modulator (AID 1090);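 also: basal condition with compound alone and no growth modifier present; test concentration not given here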; conditions: S. pombe 972 growth, higher = more signal, called active from +8 up or from −8 down
[4] = S. cerevisiae growth modulation with rapamycin, primary screen, strain BY4716, OD600, 96 h (AID 1091); conditions: higher = more signal, called active from +8 up or from −8 down; also: test concentration not given here
[5] = biological target: Torsin-1A-interacting protein 2 (Homo sapiens) (UniProt Q8NFQ8); assay: LULL1 binders on small-molecule microarray, primary screen, cell lysate, human LULL1 lysate, 635/667 nm fluorescence (AID 1092); conditions: hLULL1 lysate binding, 635 nm fluorescence, higher = more signal;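 also: probe is lysate of COS7 cells overexpressing human LULL1; score merges per-feature 667 nm fluorescence with signal-to-noise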
Sequence of Torsin-1A-interacting protein 2 (Homo sapiens) (Q8NFQ8 whole entry, looked up): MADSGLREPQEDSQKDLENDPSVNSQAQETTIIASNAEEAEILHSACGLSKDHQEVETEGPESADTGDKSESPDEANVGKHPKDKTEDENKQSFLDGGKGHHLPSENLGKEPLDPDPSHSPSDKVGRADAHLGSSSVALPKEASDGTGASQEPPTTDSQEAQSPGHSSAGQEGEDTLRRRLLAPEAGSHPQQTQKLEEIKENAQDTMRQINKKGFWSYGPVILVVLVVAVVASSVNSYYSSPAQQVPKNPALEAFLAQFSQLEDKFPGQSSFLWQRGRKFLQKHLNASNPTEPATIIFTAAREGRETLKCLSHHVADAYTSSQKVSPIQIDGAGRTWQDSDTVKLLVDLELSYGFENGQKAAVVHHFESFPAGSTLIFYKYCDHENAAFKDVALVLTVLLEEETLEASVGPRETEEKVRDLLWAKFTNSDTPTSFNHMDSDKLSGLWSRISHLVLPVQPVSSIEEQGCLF

[6] = E. coli growth modulation, two-sided OD650, primary screen, E. coli filamentation project, strain DRC41, 24 h (AID 1093); conditions: OD650, 24 h, higher = more signal, called active from +8 up or from −8 down;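 also: MC1000 strain lacking acrAB efflux and sulA so SOS filamentation is blocked; test concentration not given here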
[7] = small-molecule microarray binders of probe aLefty2, primary screen, biochemical, biotinylated probe, 635/667 nm fluorescence (AID 1094); conditions: higher = more signal;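 also: score merges spot fluorescence near 667 nm with spot signal-to-noise ratio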
[8] = tested on: Noggin (protein binding on small-molecule microarray); assay: Noggin binders on small-molecule microarray, primary screen, biochemical, 635/667 nm fluorescence (AID 1095); conditions: 635 nm fluorescence, higher = more signal;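 also: score merges 667 nm feature fluorescence with signal to noise over triplicate slides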
[9] = biological target: Neurogenic locus notch homolog protein 3 (Homo sapiens) (UniProt Q9UM47); assay: NOTCH3 binders on small-molecule microarray, primary screen, biochemical, 635/667 nm fluorescence (AID 1096); conditions: NOTCH3 binding, 635 nm fluorescence, higher = more signal
Sequence of Neurogenic locus notch homolog protein 3 (Homo sapiens) (Q9UM47 whole entry, looked up): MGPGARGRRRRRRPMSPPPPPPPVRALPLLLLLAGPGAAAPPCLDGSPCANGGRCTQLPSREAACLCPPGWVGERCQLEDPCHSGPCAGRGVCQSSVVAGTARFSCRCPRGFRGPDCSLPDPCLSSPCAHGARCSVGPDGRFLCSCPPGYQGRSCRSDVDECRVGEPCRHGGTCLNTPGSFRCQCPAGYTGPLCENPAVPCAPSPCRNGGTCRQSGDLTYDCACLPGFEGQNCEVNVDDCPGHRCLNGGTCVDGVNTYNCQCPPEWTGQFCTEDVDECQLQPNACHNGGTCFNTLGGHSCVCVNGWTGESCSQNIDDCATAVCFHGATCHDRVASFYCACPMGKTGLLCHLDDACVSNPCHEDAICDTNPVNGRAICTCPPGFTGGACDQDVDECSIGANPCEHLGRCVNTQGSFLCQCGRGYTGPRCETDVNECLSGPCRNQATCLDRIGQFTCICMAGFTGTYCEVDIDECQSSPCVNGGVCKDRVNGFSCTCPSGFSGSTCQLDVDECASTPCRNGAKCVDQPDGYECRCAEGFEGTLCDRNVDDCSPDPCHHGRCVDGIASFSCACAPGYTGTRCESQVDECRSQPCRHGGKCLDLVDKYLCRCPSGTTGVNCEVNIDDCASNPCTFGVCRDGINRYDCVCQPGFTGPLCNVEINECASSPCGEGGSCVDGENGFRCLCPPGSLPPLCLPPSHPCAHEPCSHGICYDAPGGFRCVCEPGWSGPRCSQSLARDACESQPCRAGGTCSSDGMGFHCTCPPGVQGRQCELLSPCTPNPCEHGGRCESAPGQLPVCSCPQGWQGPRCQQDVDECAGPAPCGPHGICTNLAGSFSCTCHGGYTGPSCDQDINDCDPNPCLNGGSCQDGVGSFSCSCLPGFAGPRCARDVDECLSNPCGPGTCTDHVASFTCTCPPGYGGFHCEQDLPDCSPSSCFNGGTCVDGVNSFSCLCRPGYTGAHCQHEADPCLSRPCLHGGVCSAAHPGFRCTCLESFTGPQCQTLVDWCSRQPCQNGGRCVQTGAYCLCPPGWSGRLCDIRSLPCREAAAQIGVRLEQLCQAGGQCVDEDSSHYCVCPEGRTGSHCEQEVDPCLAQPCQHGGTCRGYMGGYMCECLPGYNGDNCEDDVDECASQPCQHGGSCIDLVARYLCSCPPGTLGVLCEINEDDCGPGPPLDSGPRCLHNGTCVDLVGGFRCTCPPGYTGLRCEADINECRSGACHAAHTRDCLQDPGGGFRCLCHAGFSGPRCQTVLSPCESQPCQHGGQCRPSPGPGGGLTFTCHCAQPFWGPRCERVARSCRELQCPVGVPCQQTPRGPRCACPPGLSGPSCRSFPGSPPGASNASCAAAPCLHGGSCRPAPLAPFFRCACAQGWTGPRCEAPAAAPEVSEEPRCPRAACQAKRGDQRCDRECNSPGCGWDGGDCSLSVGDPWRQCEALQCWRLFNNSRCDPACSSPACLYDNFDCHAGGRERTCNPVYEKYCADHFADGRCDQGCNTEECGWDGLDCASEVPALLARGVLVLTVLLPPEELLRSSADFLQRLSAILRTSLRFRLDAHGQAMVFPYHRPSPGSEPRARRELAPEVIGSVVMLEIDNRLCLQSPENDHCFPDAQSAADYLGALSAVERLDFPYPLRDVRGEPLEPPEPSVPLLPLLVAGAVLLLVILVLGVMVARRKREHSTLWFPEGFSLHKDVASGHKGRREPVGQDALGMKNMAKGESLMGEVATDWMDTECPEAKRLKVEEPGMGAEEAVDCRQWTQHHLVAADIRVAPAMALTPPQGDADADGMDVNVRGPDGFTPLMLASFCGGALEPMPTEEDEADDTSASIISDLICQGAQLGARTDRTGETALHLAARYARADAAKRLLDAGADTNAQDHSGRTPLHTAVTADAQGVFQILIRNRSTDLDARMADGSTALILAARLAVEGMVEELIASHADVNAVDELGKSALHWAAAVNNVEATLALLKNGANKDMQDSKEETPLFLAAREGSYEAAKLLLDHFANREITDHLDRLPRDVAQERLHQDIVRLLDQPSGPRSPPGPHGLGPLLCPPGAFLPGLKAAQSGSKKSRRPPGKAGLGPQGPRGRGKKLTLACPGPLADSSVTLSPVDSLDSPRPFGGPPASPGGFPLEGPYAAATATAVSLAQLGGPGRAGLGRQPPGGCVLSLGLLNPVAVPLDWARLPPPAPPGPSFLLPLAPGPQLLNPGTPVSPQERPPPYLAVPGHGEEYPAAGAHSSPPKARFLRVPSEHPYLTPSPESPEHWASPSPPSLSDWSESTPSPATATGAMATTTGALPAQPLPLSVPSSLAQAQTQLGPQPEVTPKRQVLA

[10] = small-molecule microarray binders of probe aEGFR, primary screen, biochemical, biotinylated probe, 635/667 nm fluorescence (AID 1097); conditions: higher = more signal;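 also: probe is a biotinylated anti-EGFR antibody binding compounds printed on slides; score combines fluorescence near 667 nm and signal to noise of each spot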
[11] = tested on: Plasmodium falciparum Sir2 (PF13_0152, Sir2A); assay: pfSir2 binders on small-molecule microarrays, primary screen, biochemical, small-molecule microarray, 635 nm fluorescence (AID 1098); conditions: small-molecule microarray binding, fluorescence 635 nm; higher = more signal;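 also: score merges spot fluorescence intensity with its signal-to-noise ratio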
[12] = small-molecule microarray binders of probe aDKK1, primary screen, biochemical, biotinylated probe, 635/667 nm fluorescence (AID 1099); conditions: higher = more signal;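 also: score merges 667nm spot fluorescence with signal to noise across triplicate slides; reference of the scale not given here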
[13] = small-molecule microarray binders of probe aCHRDL2, primary screen, biochemical, biotinylated probe, 635/667 nm fluorescence (AID 1100); conditions: higher = more signal
[14] = splicing luciferase reporter signal modulators, primary screen, spliceosome inhibition project, cell-based, HEK293, splice +/- reporter (AID 1101); conditions: luminescence, 24 h, higher = more signal, called active from +8 up or from −8 down;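 also: HEK293 cells carrying a splicing-competent luciferase reporter gene; test concentration not given here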
[15] = biological target: Fibroblast growth factor 10 (Homo sapiens) (UniProt O15520); assay: FGF10 binders on small-molecule microarrays, primary screen, biochemical, small-molecule microarray, 635 nm fluorescence (AID 1102); conditions: FGF10 binding, fluorescence 635 nm, higher = more signal
Sequence of Fibroblast growth factor 10 (Homo sapiens) (O15520 whole entry, looked up): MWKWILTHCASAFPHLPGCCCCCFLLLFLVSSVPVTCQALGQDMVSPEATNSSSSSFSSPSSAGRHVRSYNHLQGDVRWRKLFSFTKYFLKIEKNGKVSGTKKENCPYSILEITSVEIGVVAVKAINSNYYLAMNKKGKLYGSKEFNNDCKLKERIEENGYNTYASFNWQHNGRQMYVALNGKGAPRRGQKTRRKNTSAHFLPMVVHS

[16] = tested on: glycogen synthase kinase-3 (GSK3A per assay name; protocol says GSK3B); assay: GSK3 binders on small-molecule microarrays, primary screen, biochemical, small-molecule microarray, 635 nm fluorescence, GSK3A (AID 1103); conditions: small-molecule microarray binding, fluorescence 635 nm; higher = more signal; also: the record names both GSK3A and GSK3B
[17] = biological target: Epidermal growth factor receptor (Homo sapiens) (UniProt P00533); assay: EGFR binders on small-molecule microarrays, primary screen, biochemical, small-molecule microarray, 635 nm fluorescence (AID 1104); conditions: EGFR binding, higher = more signal;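 also: score merges 667 nm emission intensity with spot signal to noise over triplicate slides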
Sequence of Epidermal growth factor receptor (Homo sapiens) (P00533 whole entry, looked up): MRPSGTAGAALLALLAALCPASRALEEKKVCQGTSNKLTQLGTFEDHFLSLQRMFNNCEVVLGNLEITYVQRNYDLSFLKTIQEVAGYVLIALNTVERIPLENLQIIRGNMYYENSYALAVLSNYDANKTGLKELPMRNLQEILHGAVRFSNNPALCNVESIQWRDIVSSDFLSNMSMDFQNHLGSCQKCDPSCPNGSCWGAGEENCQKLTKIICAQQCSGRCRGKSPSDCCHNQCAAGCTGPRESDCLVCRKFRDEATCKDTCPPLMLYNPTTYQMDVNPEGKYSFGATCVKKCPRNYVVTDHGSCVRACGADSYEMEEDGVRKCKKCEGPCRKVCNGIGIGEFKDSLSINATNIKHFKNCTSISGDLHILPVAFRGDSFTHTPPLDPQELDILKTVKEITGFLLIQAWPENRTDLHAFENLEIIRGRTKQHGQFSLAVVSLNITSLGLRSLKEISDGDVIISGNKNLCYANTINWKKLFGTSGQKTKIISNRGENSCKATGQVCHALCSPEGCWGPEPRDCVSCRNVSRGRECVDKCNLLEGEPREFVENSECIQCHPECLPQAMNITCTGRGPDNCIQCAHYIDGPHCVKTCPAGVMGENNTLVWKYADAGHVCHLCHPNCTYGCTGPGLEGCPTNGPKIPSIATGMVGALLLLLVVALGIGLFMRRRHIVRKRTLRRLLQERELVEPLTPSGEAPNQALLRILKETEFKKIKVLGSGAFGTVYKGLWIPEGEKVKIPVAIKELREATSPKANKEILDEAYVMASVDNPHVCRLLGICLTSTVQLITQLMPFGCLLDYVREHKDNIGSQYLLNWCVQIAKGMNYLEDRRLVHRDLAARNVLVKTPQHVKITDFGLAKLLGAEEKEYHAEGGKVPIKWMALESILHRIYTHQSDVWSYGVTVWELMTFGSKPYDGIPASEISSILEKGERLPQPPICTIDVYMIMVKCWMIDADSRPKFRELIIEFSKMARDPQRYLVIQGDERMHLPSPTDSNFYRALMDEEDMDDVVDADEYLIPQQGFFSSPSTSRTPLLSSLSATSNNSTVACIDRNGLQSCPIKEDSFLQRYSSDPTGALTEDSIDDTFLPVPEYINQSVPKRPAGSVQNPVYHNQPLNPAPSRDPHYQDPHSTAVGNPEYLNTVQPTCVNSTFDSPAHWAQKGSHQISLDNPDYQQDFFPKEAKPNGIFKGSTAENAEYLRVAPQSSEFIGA

[18] = biological target: Follistatin-related protein 3 (Homo sapiens) (UniProt O95633); assay: FSTL3 binders on small-molecule microarrays, primary screen, biochemical, small-molecule microarray, 635 nm fluorescence (AID 1105); conditions: FSTL3 binding, higher = more signal;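 also: score merges emission near 667 nm and signal to noise per printed spot across three slides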
Sequence of Follistatin-related protein 3 (Homo sapiens) (O95633 whole entry, looked up): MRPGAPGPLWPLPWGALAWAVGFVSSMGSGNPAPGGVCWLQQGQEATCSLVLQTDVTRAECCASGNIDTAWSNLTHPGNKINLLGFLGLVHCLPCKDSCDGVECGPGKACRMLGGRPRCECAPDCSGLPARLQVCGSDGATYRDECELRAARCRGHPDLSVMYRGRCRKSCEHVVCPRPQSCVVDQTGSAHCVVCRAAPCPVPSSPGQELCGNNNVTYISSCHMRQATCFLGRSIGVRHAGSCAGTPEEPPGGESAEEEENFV

[19] = biological target: Dickkopf-related protein 1 (Homo sapiens) (UniProt O94907); assay: DKK1 binders on small-molecule microarrays, primary screen, biochemical, small-molecule microarray, 635 nm fluorescence scan (AID 1106); conditions: DKK1 binding, higher = more signal;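 also: score merges emission near 667 nm with signal to noise over three replicate slides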
Sequence of Dickkopf-related protein 1 (Homo sapiens) (O94907 whole entry, looked up): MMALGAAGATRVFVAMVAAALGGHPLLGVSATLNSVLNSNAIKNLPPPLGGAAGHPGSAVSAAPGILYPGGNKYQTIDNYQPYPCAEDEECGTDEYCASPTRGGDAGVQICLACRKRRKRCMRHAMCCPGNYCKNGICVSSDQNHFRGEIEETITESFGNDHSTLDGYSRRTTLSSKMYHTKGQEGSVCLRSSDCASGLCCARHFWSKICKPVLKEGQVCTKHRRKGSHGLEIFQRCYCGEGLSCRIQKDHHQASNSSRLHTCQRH

[20] = tested on: Inhibin beta A chain (activin A); assay: INHBA (activin A) binders on microarrays, primary screen, biochemical, small-molecule microarray, 635 nm fluorescence scan (AID 1107); conditions: small-molecule microarray binding, higher = more signal;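 also: mouse activin A protein probed at 4.33 µg/mL on printed slides; score merges bound-protein fluorescence near 667 nm with spot signal-to-noise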

For COc1ccc([Si](C)(C)[C@@H]2[C@@H](CCO)O[C@]3(C(=O)N(Cc4cccc(NC(=O)[C@H](C)O)c4)c4ccccc43)[C@H]2C)cc1, the composite z-score [1] was 1.54, the z-score [2] was 1.84 (inactive) and the z-score [3] was 0.193 (inactive). The z-score [4] was 34.6 (active), the composite z-score [5] was 2.84 and the z-score [6] was -0.327 (inactive). It also gave a composite z-score [7] of -0.159, a composite z-score [8] of 0.474 and a composite z-score [9] of 0.662. It also gave a composite z-score [10] of -0.152, a composite z-score [11] of 1.42 and a composite z-score [12] of 1.09. The composite z-score [13] was 0.0838, the z-score [14] was -2.89 (inactive) and the composite z-score [15] was 1.08. For the same compound, the composite z-score [16] was 1.27, the composite z-score [17] was 0.0532 and the composite z-score [18] was 0.399. It also gave a composite z-score [19] of 0.244 and a composite z-score [20] of -0.437.
With COCCOC(=O)N1C(=O)[C@@]2(c3cc(C#CC4=CCCCC4)ccc31)[C@H](C(=O)Nc1nc3ccccc3s1)[C@H]1C(=O)O[C@H](c3ccccc3)[C@H](c3ccccc3)N1[C@@H]2c1ccc(O)cc1 the composite z-score [1] was 1.55, the z-score [2] was 0.128 (inactive) and the z-score [3] was -0.663 (inactive). The z-score [4] was 0.364 (inactive), the composite z-score [5] was 2.38 and the z-score [6] was 0.0627 (inactive). It also gave a composite z-score [7] of -0.0823, a composite z-score [8] of 1.21 and a composite z-score [9] of 1.07. For the same compound, the composite z-score [10] was -0.0975, the composite z-score [11] was 0.61 and the composite z-score [12] was 0.157. For the same compound, the composite z-score [13] was -0.0764, the z-score [14] was 0.111 (inactive) and the composite z-score [15] was 0.669. It also gave a composite z-score [16] of 1.28, a composite z-score [17] of 0.635 and a composite z-score [18] of 0.918. It also gave a composite z-score [19] of 1.11 and a composite z-score [20] of 0.872.
For O=C1C2C=CC(C(O)c3cccc(O)c3)N(Nc3ccc([N+](=O)[O-])cc3)C2C(=O)N1c1ccccc1 (stereo not given), the composite z-score [1] was 0.622, the z-score [2] was 0.706 (inactive) and the z-score [3] was 0.667 (inactive). For the same compound, the z-score [4] was 1.3 (inactive), the composite z-score [5] was 1.87 and the z-score [6] was 0.404 (inactive). The composite z-score [7] was -0.021, the composite z-score [8] was 0.196 and the composite z-score [9] was 0.715. The composite z-score [10] was -0.0041, the composite z-score [11] was 0.367 and the composite z-score [12] was 0.158. The composite z-score [13] was 0.451, the z-score [14] was 0.663 (inactive) and the composite z-score [15] was 1.07. For the same compound, the composite z-score [16] was 0.672, the composite z-score [17] was 0.254 and the composite z-score [18] was 0.444. It also gave a composite z-score [19] of 0.239 and a composite z-score [20] of 0.199.
With COC(=O)C1=CC(CCCO)=CC(c2cccs2)N(C)C=C1C(=O)OC (stereo not given) the composite z-score [1] was 0.0782, the z-score [2] was 0.112 (inactive) and the z-score [3] was 0.009 (inactive). The z-score [4] was 0.241 (inactive), the composite z-score [5] was 1.6 and the z-score [6] was 0.39 (inactive). It also gave a composite z-score [7] of 0.0099, a composite z-score [8] of -0.561 and a composite z-score [9] of 0.275. The composite z-score [10] was -0.0034, the composite z-score [11] was 1.52 and the composite z-score [12] was 0.122. The composite z-score [13] was 0.187, the z-score [14] was 0.844 (inactive) and the composite z-score [15] was -0.604. For the same compound, the composite z-score [16] was -1.39, the composite z-score [17] was -0.904 and the composite z-score [18] was 0.0507. It also gave a composite z-score [19] of -0.442 and a composite z-score [20] of 0.788.
With C=C(C(=O)CC[C@H](OC(=O)c1ccccc1-c1ccccc1C(=O)O)c1cccc(OCCO)c1)C(C)C the composite z-score [1] was 0.0697, the z-score [2] was 0.521 (inactive) and the z-score [3] was -0.561 (inactive). The z-score [4] was -0.518 (inactive), the composite z-score [5] was -0.138 and the z-score [6] was -0.164 (inactive). The composite z-score [7] was -0.191, the composite z-score [8] was 0.437 and the composite z-score [9] was 0.324. It also gave a composite z-score [10] of -0.18, a composite z-score [11] of 0.627 and a composite z-score [12] of 0.414. The composite z-score [13] was -0.265, the z-score [14] was -0.369 (inactive) and the composite z-score [15] was 0.353. It also gave a composite z-score [16] of -0.418, a composite z-score [17] of -0.803 and a composite z-score [18] of 0.0151. For the same compound, the composite z-score [19] was 0.0159 and the composite z-score [20] was 0.495.
